Test in all cases: PBM; 200 nM protein, PBS
Common to all, as to conditions: dsDNA, one strand shown

Assay [1] concerns the target HOXB4 (Homo sapiens, UniProt P17483 148-234).
The target of assay [2] is HOXB4 (Homo sapiens, UniProt P17483 148-234, V174I).
For assay [3], the target named is HOXA4 (Homo sapiens, UniProt Q00056 201-287, W262R).
Assay [4] addresses HOXA2 (Homo sapiens, UniProt O43364 129-215, R185T).
Assay [5] deals with HOXA4 (Homo sapiens, UniProt Q00056 201-287, R217L).
Assay [6] has as its target HOXA2 (Homo sapiens, UniProt O43364 129-215, R185K).
Assay [7] addresses HOXA4 (Homo sapiens, UniProt Q00056 201-287).
In assay [8] the target is VAX1 (Homo sapiens, UniProt Q5SQQ9 86-172).
Chain of VAX1 (Homo sapiens, UniProt Q5SQQ9 86-172) (Q5SQQ9 86-172): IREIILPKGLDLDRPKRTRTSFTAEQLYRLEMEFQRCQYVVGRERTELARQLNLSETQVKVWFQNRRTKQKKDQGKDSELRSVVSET
For assay [9], the target named is VAX1 (Homo sapiens, UniProt Q5SQQ9 86-172, T142I).
Chain of VAX1 (Homo sapiens, UniProt Q5SQQ9 86-172, T142I) (Q5SQQ9 86-172 T142I): as the sequence (Q5SQQ9 86-172) above, with T57I counted along it
In assay [10] the target is HOXA2 (Homo sapiens, UniProt O43364 129-215, Y150S).
Chain of HOXA2 (Homo sapiens, UniProt O43364 129-215, Y150S) (O43364 129-215 Y150S): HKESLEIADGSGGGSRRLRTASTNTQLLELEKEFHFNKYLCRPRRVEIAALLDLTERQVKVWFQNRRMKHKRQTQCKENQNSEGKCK
In assay [11] the target is HOXA4 (Homo sapiens, UniProt Q00056 201-287, W262F).
Chain of HOXA4 (Homo sapiens, UniProt Q00056 201-287, W262F) (Q00056 201-287 W262F): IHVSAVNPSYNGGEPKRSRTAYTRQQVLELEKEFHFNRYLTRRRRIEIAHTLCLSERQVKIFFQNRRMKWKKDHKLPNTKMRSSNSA
Assay [12] has as its target HOXA2 (Homo sapiens, UniProt O43364 129-215).
The target in assay [13] is VAX1 (Homo sapiens, UniProt Q5SQQ9 86-172, K157R).
Chain of VAX1 (Homo sapiens, UniProt Q5SQQ9 86-172, K157R) (Q5SQQ9 86-172 K157R): as the sequence (Q5SQQ9 86-172) above, with K72R counted along it
Assay [14] concerns the target HOXB6 (Homo sapiens, UniProt P17509 132-218, K202E).
In assay [15] the target is HOXB6 (Homo sapiens, UniProt P17509 132-218).
Chain of HOXB6 (Homo sapiens, UniProt P17509 132-218) (P17509 132-218): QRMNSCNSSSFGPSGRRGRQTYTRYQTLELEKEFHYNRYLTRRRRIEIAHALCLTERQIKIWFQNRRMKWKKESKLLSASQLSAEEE
Assay [16] addresses HOXA7 (Homo sapiens, UniProt P31268 116-202).
Assay [17] concerns the target HOXA7 (Homo sapiens, UniProt P31268 116-202, W177C).
Assay [18] addresses T1, VENTX (Homo sapiens, UniProt O95231 78-163, Y115F).
T1 sequence: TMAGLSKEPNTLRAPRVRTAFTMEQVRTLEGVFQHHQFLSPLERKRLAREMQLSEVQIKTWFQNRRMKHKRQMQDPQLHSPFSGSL

Chain of HOXB4 (Homo sapiens, UniProt P17483 148-234, V174I) (P17483 148-234 V174I): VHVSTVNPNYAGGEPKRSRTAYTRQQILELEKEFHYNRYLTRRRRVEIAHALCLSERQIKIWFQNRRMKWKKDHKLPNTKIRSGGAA
Chain of HOXA2 (Homo sapiens, UniProt O43364 129-215, R185T) (O43364 129-215 R185T): as the sequence (O43364 129-215 Y150S) above, with S22Y, R57T counted along it
Chain of HOXB6 (Homo sapiens, UniProt P17509 132-218, K202E) (P17509 132-218 K202E): as the sequence (P17509 132-218) above, with K71E counted along it
Chain of HOXA4 (Homo sapiens, UniProt Q00056 201-287) (Q00056 201-287): as the sequence (Q00056 201-287 W262F) above, with F62W counted along it
Chain of HOXA4 (Homo sapiens, UniProt Q00056 201-287, W262R) (Q00056 201-287 W262R): as the sequence (Q00056 201-287 W262F) above, with F62R counted along it
Chain of HOXA4 (Homo sapiens, UniProt Q00056 201-287, R217L) (Q00056 201-287 R217L): as the sequence (Q00056 201-287 W262F) above, with R17L, F62W counted along it
Chain of HOXA2 (Homo sapiens, UniProt O43364 129-215, R185K) (O43364 129-215 R185K): as the sequence (O43364 129-215 Y150S) above, with S22Y, R57K counted along it
Chain of HOXA2 (Homo sapiens, UniProt O43364 129-215) (O43364 129-215): as the sequence (O43364 129-215 Y150S) above, with S22Y counted along it
Chain of HOXB4 (Homo sapiens, UniProt P17483 148-234) (P17483 148-234): as the sequence (P17483 148-234 V174I) above, with I27V counted along it
Chain of HOXA7 (Homo sapiens, UniProt P31268 116-202, W177C) (P31268 116-202 W177C): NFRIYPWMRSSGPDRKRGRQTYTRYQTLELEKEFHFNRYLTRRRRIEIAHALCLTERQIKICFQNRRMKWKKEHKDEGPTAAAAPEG
Chain of HOXA7 (Homo sapiens, UniProt P31268 116-202) (P31268 116-202): as the sequence (P31268 116-202 W177C) above, with C62W counted along it

As for CGAGGCAC, the binding signal in [1] was 7.73 upbm affinity estimate (log intensity, higher = more binding, comparable within an allelic series); in assay [2], 7.43 upbm affinity estimate (log intensity, higher = more binding, comparable within an allelic series).
Consider CATCATTA, for which the binding signal in assay [1] is 13.4 upbm affinity estimate (log intensity, higher = more binding, comparable within an allelic series); in [3] it was 10.8 upbm affinity estimate (log intensity, higher = more binding, comparable within an allelic series); in assay [4], 12.5 upbm affinity estimate (log intensity, higher = more binding, comparable within an allelic series); in assay [5], 12.3 upbm affinity estimate (log intensity, higher = more binding, comparable within an allelic series); in assay [2], 14 upbm affinity estimate (log intensity, higher = more binding, comparable within an allelic series); in assay [6], 13.2 upbm affinity estimate (log intensity, higher = more binding, comparable within an allelic series). Moreover, the binding signal in assay [7] is 14 upbm affinity estimate (log intensity, higher = more binding, comparable within an allelic series); in [8] it was 12.9 upbm affinity estimate (log intensity, higher = more binding, comparable within an allelic series); in assay [9] it was 12.8 upbm affinity estimate (log intensity, higher = more binding, comparable within an allelic series); in assay [10], 11 upbm affinity estimate (log intensity, higher = more binding, comparable within an allelic series); in [11] it was 11.8 upbm affinity estimate (log intensity, higher = more binding, comparable within an allelic series); in assay [12] it was 12.3 upbm affinity estimate (log intensity, higher = more binding, comparable within an allelic series). In assay [13], the binding signal is 12.7 upbm affinity estimate (log intensity, higher = more binding, comparable within an allelic series).
Turning to TATTTAAA, the binding signal in assay [1] was 11.2 upbm affinity estimate (log intensity, higher = more binding, comparable within an allelic series); in assay [3], 10.5 upbm affinity estimate (log intensity, higher = more binding, comparable within an allelic series); in [2] it was 11.2 upbm affinity estimate (log intensity, higher = more binding, comparable within an allelic series); in assay [7], 12 upbm affinity estimate (log intensity, higher = more binding, comparable within an allelic series).
With ATTTGAAC, the binding signal in [1] was 9.93 upbm affinity estimate (log intensity, higher = more binding, comparable within an allelic series); in assay [2] it was 9.93 upbm affinity estimate (log intensity, higher = more binding, comparable within an allelic series).
With CGGGGGTC, the binding signal was 7.85 upbm affinity estimate (log intensity, higher = more binding, comparable within an allelic series) in [1]; 8.98 upbm affinity estimate (log intensity, higher = more binding, comparable within an allelic series) in assay [14]; 7.45 upbm affinity estimate (log intensity, higher = more binding, comparable within an allelic series) in [2]; 9.04 upbm affinity estimate (log intensity, higher = more binding, comparable within an allelic series) in [15].
For GTGGGGGA, the binding signal in assay [1] is 7.95 upbm affinity estimate (log intensity, higher = more binding, comparable within an allelic series); in assay [16], 8.47 upbm affinity estimate (log intensity, higher = more binding, comparable within an allelic series); in assay [14], 9.05 upbm affinity estimate (log intensity, higher = more binding, comparable within an allelic series); in [2], 7.59 upbm affinity estimate (log intensity, higher = more binding, comparable within an allelic series); in assay [17] it was 8.55 upbm affinity estimate (log intensity, higher = more binding, comparable within an allelic series); in assay [15], 9.14 upbm affinity estimate (log intensity, higher = more binding, comparable within an allelic series).
Consider CCTAATGA, for which the binding signal in assay [1] was 13 upbm affinity estimate (log intensity, higher = more binding, comparable within an allelic series); in assay [3], 10.5 upbm affinity estimate (log intensity, higher = more binding, comparable within an allelic series); in assay [18], 11.5 upbm affinity estimate (log intensity, higher = more binding, comparable within an allelic series); in assay [4], 12.7 upbm affinity estimate (log intensity, higher = more binding, comparable within an allelic series); in [5], 11.7 upbm affinity estimate (log intensity, higher = more binding, comparable within an allelic series); in [2], 13.6 upbm affinity estimate (log intensity, higher = more binding, comparable within an allelic series). Further, the binding signal is 13.4 upbm affinity estimate (log intensity, higher = more binding, comparable within an allelic series) in assay [6]; 13.7 upbm affinity estimate (log intensity, higher = more binding, comparable within an allelic series) in assay [7]; 13.2 upbm affinity estimate (log intensity, higher = more binding, comparable within an allelic series) in assay [8]; 13 upbm affinity estimate (log intensity, higher = more binding, comparable within an allelic series) in [9]; 10.7 upbm affinity estimate (log intensity, higher = more binding, comparable within an allelic series) in [10]; 11.6 upbm affinity estimate (log intensity, higher = more binding, comparable within an allelic series) in [11]. In addition, the binding signal was 12.4 upbm affinity estimate (log intensity, higher = more binding, comparable within an allelic series) in assay [12] and 13 upbm affinity estimate (log intensity, higher = more binding, comparable within an allelic series) in assay [13].
With CCCTTGCG, the binding signal in assay [1] is 7.39 upbm affinity estimate (log intensity, higher = more binding, comparable within an allelic series); in [3], 9.76 upbm affinity estimate (log intensity, higher = more binding, comparable within an allelic series); in assay [5], 9.77 upbm affinity estimate (log intensity, higher = more binding, comparable within an allelic series); in [2] it was 7.32 upbm affinity estimate (log intensity, higher = more binding, comparable within an allelic series); in assay [7] it was 9.61 upbm affinity estimate (log intensity, higher = more binding, comparable within an allelic series); in [11], 9.81 upbm affinity estimate (log intensity, higher = more binding, comparable within an allelic series).
As to GTTCATTA, the binding signal in assay [1] is 13 upbm affinity estimate (log intensity, higher = more binding, comparable within an allelic series); in assay [16], 10.2 upbm affinity estimate (log intensity, higher = more binding, comparable within an allelic series); in assay [2] it was 13.6 upbm affinity estimate (log intensity, higher = more binding, comparable within an allelic series); in [17] it was 8.87 upbm affinity estimate (log intensity, higher = more binding, comparable within an allelic series).
With ATTAATCA, the binding signal in assay [1] was 13.2 upbm affinity estimate (log intensity, higher = more binding, comparable within an allelic series); in assay [3] it was 10.6 upbm affinity estimate (log intensity, higher = more binding, comparable within an allelic series); in [14], 9.98 upbm affinity estimate (log intensity, higher = more binding, comparable within an allelic series); in assay [4], 12.6 upbm affinity estimate (log intensity, higher = more binding, comparable within an allelic series); in assay [5] it was 12.1 upbm affinity estimate (log intensity, higher = more binding, comparable within an allelic series); in assay [2], 13.9 upbm affinity estimate (log intensity, higher = more binding, comparable within an allelic series). Further, the binding signal in [6] is 13.3 upbm affinity estimate (log intensity, higher = more binding, comparable within an allelic series); in assay [7], 13.6 upbm affinity estimate (log intensity, higher = more binding, comparable within an allelic series); in [11], 11.4 upbm affinity estimate (log intensity, higher = more binding, comparable within an allelic series).
In the case of ATCATTAC, the binding signal was 13.1 upbm affinity estimate (log intensity, higher = more binding, comparable within an allelic series) in assay [1]; 10.4 upbm affinity estimate (log intensity, higher = more binding, comparable within an allelic series) in [3]; 12 upbm affinity estimate (log intensity, higher = more binding, comparable within an allelic series) in [5]; 13.8 upbm affinity estimate (log intensity, higher = more binding, comparable within an allelic series) in [2]; 13.6 upbm affinity estimate (log intensity, higher = more binding, comparable within an allelic series) in assay [7]; 11.2 upbm affinity estimate (log intensity, higher = more binding, comparable within an allelic series) in [11].
On to CGGCGGTC, for which the binding signal in [1] is 7.42 upbm affinity estimate (log intensity, higher = more binding, comparable within an allelic series); in assay [3], 9.72 upbm affinity estimate (log intensity, higher = more binding, comparable within an allelic series); in [5] it was 9.69 upbm affinity estimate (log intensity, higher = more binding, comparable within an allelic series); in assay [2], 7.32 upbm affinity estimate (log intensity, higher = more binding, comparable within an allelic series); in assay [7], 9.77 upbm affinity estimate (log intensity, higher = more binding, comparable within an allelic series); in assay [11], 9.76 upbm affinity estimate (log intensity, higher = more binding, comparable within an allelic series).
As for CATAATGA, the binding signal is 13 upbm affinity estimate (log intensity, higher = more binding, comparable within an allelic series) in assay [1]; 10.6 upbm affinity estimate (log intensity, higher = more binding, comparable within an allelic series) in assay [3]; 12 upbm affinity estimate (log intensity, higher = more binding, comparable within an allelic series) in assay [4]; 11.9 upbm affinity estimate (log intensity, higher = more binding, comparable within an allelic series) in assay [5]; 13.5 upbm affinity estimate (log intensity, higher = more binding, comparable within an allelic series) in assay [2]; 13.1 upbm affinity estimate (log intensity, higher = more binding, comparable within an allelic series) in assay [6]. Also, the binding signal in assay [7] was 13.6 upbm affinity estimate (log intensity, higher = more binding, comparable within an allelic series); in assay [10], 11 upbm affinity estimate (log intensity, higher = more binding, comparable within an allelic series); in assay [11], 11.3 upbm affinity estimate (log intensity, higher = more binding, comparable within an allelic series); in [12], 12.1 upbm affinity estimate (log intensity, higher = more binding, comparable within an allelic series).
In the case of CCTGCCCC, the binding signal in assay [1] was 7.51 upbm affinity estimate (log intensity, higher = more binding, comparable within an allelic series); in assay [2], 7.65 upbm affinity estimate (log intensity, higher = more binding, comparable within an allelic series).
Turning to ACGTGGCG, the binding signal was 7.5 upbm affinity estimate (log intensity, higher = more binding, comparable within an allelic series) in assay [1] and 7.6 upbm affinity estimate (log intensity, higher = more binding, comparable within an allelic series) in assay [2].
Take CAGGGTCC: the binding signal in [1] was 7.33 upbm affinity estimate (log intensity, higher = more binding, comparable within an allelic series); in [2], 7.37 upbm affinity estimate (log intensity, higher = more binding, comparable within an allelic series).
As for CCTCACCG, the binding signal in [1] was 7.41 upbm affinity estimate (log intensity, higher = more binding, comparable within an allelic series); in [2] it was 7.32 upbm affinity estimate (log intensity, higher = more binding, comparable within an allelic series).
CGGGGGGA: the binding signal in [1] was 7.79 upbm affinity estimate (log intensity, higher = more binding, comparable within an allelic series); in assay [4], 7.04 upbm affinity estimate (log intensity, higher = more binding, comparable within an allelic series); in [2], 7.87 upbm affinity estimate (log intensity, higher = more binding, comparable within an allelic series); in assay [6], 10.1 upbm affinity estimate (log intensity, higher = more binding, comparable within an allelic series); in assay [10], 10.3 upbm affinity estimate (log intensity, higher = more binding, comparable within an allelic series); in [12], 7.09 upbm affinity estimate (log intensity, higher = more binding, comparable within an allelic series).

The values above are taken from article PMC11006913.
